In the library only some 1.7% were active in any assay of this set; here they are far more common.
Vif imaging: inhibitors of HIV Vif; AID 602346; 340,000 compounds, 0.35% hits; inhibition, % at 7.49 µM; HEK293T cells, Vif self-association by quenched fluorescence, imaging, 24 h; in the data active = inhibition above about 50%, passing the limit was not always enough
F508del corr: CFTR F508del correction in bronchial cells; 350,000 compounds, 0.36% hits; CFBE cells, YFP halide quenching; stimulated with forskolin plus potentiator P3; % fluorescence drop versus neutral controls; activity (quench increase), % at 7.58 µM;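 active = mean added fluorescence quench of at least 8% versus neutral control, with both replicates also reaching 8%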;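 note: cells transiently co-express mutant CFTR-F508del with the halide-sensitive YFP; corrector assay measuring rescue of mutant channel to the surface after 24 h compound exposure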
FGF22 binding: shifts melting point of recombinant human FGF22; Q9HCT0; recombinant FGF22 thermal shift, SYPRO orange fluorescence; percent of sucrose octasulfate shift, DMSO zero; activity (Tm shift, normalised), % at 9.99 µM; 340,000 compounds, 1.5% hits; AID 651658;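 active = mean Tm shift, scaled 0 neutral to 100 positive control, at about 1.3% or above, every replicate too, limit read from the data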
Target sequence (Q9HCT0 whole entry, looked up): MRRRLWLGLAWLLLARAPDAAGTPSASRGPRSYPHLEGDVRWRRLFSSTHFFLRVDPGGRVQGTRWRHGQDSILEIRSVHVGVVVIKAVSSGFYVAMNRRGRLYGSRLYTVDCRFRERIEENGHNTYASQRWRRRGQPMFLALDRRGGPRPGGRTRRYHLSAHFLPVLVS
* marks the source's active call; other numbers are inactive results.

For COc1ccc2c3c([nH]c2c1)[C@H](CO)N(C(C)=O)CC31CCN(Cc2cc(-c3ccccc3)on2)CC1 the results were F508del corr -3.
COCC(=O)Nc1ccc2c(c1)OC[C@H](C)N(C(=O)c1cnccn1)C[C@H](C)[C@@H](OC)CN(C)C2=O was read as F508del corr -2 and FGF22 binding 0.
O=C(Nc1nc2ccccc2s1)c1ccccc1[N+](=O)[O-] was read as Vif imaging -6, F508del corr 3 and FGF22 binding 0.
`C[C@H]1CN([C@@H](C)CO)C(=O)c2cccc(NC(=O)C3CCCCC3)c2O[C@H]1CN(C)S(C)(=O)=O` gave F508del corr -1 and FGF22 binding 0.
CCN(CC)C(=O)c1sc2nc(-c3cccs3)cc(-c3cccs3)c2c1N was read as Vif imaging 83*, F508del corr -3 and FGF22 binding 0.
For C=CCNC(=S)N/N=C/c1cccc([N+](=O)[O-])c1 the results were Vif imaging 6, F508del corr 2 and FGF22 binding 43*.
Screening C[C@H](NC(=O)c1ccccc1Cl)C(=O)NCCc1ccc(S(N)(=O)=O)cc1 returned Vif imaging 9, F508del corr 2 and FGF22 binding 0.
COc1ccc(-n2nc(C(=O)NCC(=O)NCC3COc4ccccc4O3)c3ccccc3c2=O)cc1OC (stereo not drawn) was read as Vif imaging -11 and F508del corr 0.
Screening COc1ccc(/C=N/n2cncn2)cc1Cn1cc([N+](=O)[O-])cn1 returned Vif imaging 14, F508del corr -1 and FGF22 binding 0.
CSc1ncccc1C(=O)OCC(=O)Nc1ccc(C)c(S(=O)(=O)N2CCOCC2)c1 was read as Vif imaging -10, F508del corr -8 and FGF22 binding 43*.
COc1ccc(S(=O)(=O)N(C)C[C@H]2Oc3c(NS(C)(=O)=O)cccc3C(=O)N([C@H](C)CO)C[C@@H]2C)cc1 was read as F508del corr -1 and FGF22 binding 0.
For Cc1ccc(S(=O)(=O)N2CCN(C(=O)c3cccs3)CC2)c(C)c1 the results were Vif imaging -3 and F508del corr 1.
`C/C=C/c1ccc([C@H]2[C@@H](CO)N(Cc3ccccn3)[C@H]2CNC(=O)CC)cc1` gave F508del corr 6.
For Oc1cccc2c3c(oc12)CCCC3 the results were Vif imaging 70*, F508del corr 0 and FGF22 binding 0.
`COc1ccccc1CNC(=O)CSC1=NCCS1` gave Vif imaging 58*, F508del corr 0 and FGF22 binding 0.
For CN1C(=O)c2cc(NC(=O)C3CCOCC3)ccc2OC[C@H]2O[C@H](CC(=O)NC3CCCC3)CC[C@H]21 the results were F508del corr 1 and FGF22 binding 0.
`CCCC#Cc1cnc2c(c1)C(=O)N([C@H](C)CO)C[C@@H](C)[C@H](CN(C)C(=O)Cc1ccncc1)O2` gave F508del corr 3 and FGF22 binding 0.
For C[C@@H]1CCCCO[C@H](CN(C)C(=O)NC2CCCCC2)[C@H](C)CN([C@@H](C)CO)C(=O)c2cc(NS(=O)(=O)c3ccccc3)ccc2O1 the results were F508del corr 2 and FGF22 binding -1.
For O=C(O)CCC(=O)Nc1ccc(C(=O)OCC(=O)c2ccc(Cl)cc2Cl)cc1 the results were Vif imaging -2, F508del corr 1 and FGF22 binding 43*.
`Cc1ccc(S(=O)(=O)Nc2ccc3c(c2)C(=O)N([C@@H](C)CO)C[C@H](C)[C@@H](CN(C)C(=O)CCC(F)(F)F)OCCCC[C@@H](C)O3)cc1` gave F508del corr 1.
For O=C(COC(=O)c1cc(S(=O)(=O)N2CCOCC2)ccc1F)c1ccc[nH]1 the results were Vif imaging 53*.
Screening CCN1C(=O)c2cccc3c(S(=O)(=O)Nc4nc(C)cs4)ccc1c23 returned Vif imaging 60*.
O=C(Nc1cccc(F)c1)N1CCCCN2[C@H](CO)[C@@H](c3ccc(C#CC4CC4)cc3)[C@@H]2C1 was read as F508del corr 0 and FGF22 binding 0.
CCOc1ccc2c(c1)[N+](C)(C)C(C)(C)C=C2C was read as Vif imaging 7 and F508del corr -2.
CC(C)NC1(C#N)CCN(Cc2ccccc2)CC1 was read as Vif imaging -1, F508del corr 4 and FGF22 binding 43*.
For O=C(O)CCNC(=O)OCC1c2ccccc2-c2ccccc21 the results were Vif imaging 8, F508del corr 0 and FGF22 binding 0.

Assay outcomes: PubChem, Broad Institute
